Results as given in PubChem BioAssay (Tox21).
Inconclusive results are not listed. A call without a number means that no potency is given here. Active and inactive are the calls of the source. Calls come from the whole dose curve; as a rule, active = well fitted curve in the direction sought with a large enough effect in the repeat runs; inconclusive = weak or mixed curves; inactive = no such curve, though single readings can be large; an effect the other way counts as inactive or inconclusive.

Assay: Caspase-3/7 induction in CHO-K1 cells by small molecules, qHTS cell viability counter screen (AID 1346979); note: nearly all actives have a fitted effect of over 35% in size
Details: CellTiter-Fluor fluorescence, 17 h; series mostly up to 92.4 µM
In short: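 Wild-type CHO-K1 cells (1,500/well) treated with compound after 5 h plating; after 16 h at 37C, viability read as CellTiter-Fluor fluorescence following 1 h reagent incubation, in the same wells as the caspase read.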
Potency is the fitted concentration of half-maximal effect.

SMILES | Potency
CCC[CH2][Sn]([CH2]CCC)([CH2]CCC)[CH2]CCC | 9.69 µM (active)
O=[N+]([O-])C(Br)Br | inactive
CO/N=C(/C1=NOCCO1)c1ccccc1Oc1ncnc(Oc2ccccc2Cl)c1F | 1.72 µM (active)
CC(C)C(Br)C(=O)NC(N)=O (stereo unspecified) | inactive

Assay: Caspase-3/7 induction in CHO-K1 cells by small molecules, qHTS assay (AID 1346980); note: nearly all actives have a fitted effect of over 15% in size
Details: CHO-K1 caspase-3/7 induction, Caspase-Glo luminescence, 17 h; series mostly up to 92.4 µM
In short: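 Wild-type CHO-K1 cells exposed to compounds for 17hr at 37 C, 5% CO2. Caspase-3/7 activity then measured by Caspase-Glo 3/7 luminescence after 30min at room temperature.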

SMILES | Potency
CC(C)Br | inactive
CN(C)c1ccc(N)cc1 | inactive
N#Cc1c[nH]cc1-c1cccc2c1OC(F)(F)O2 | inactive
Nc1cc(Cl)ccc1Cl | inactive
COP(=O)(OC)Oc1ccc([N+](=O)[O-])cc1 | inactive
Nc1c(Cl)c(Cl)c(Cl)c(Cl)c1Cl | inactive
CSC1=N[C@@](C)(c2ccccc2)C(=O)N1Nc1ccccc1 | inactive
FC(F)C(F)(F)OCC(Cn1cncn1)c1ccc(Cl)cc1Cl (stereo unspecified) | inactive
CN1CCc2cc3c(cc2C1O)OCO3 (stereo unspecified) | inactive
c1ccc(Nc2ccc(Nc3ccccc3)cc2)cc1 | inactive
CC(=O)[O-].CC(=O)[O-].O.O.[Zn+2] | inactive
c1csc(-c2ccc(-c3cccs3)s2)c1 | inactive
CC[C@H](C)[C@H]1O[C@]2(C=C[C@@H]1C)C[C@@H]1C[C@@H](C/C=C(\C)[C@@H](O[C@H]3C[C@H](OC)[C@@H](O[C@H]4C[C@H](OC)[C@@H](NC)[C@H](C)O4)[C@H](C)O3)[C@@H](C)/C=C/C=C3\CO[C@@H]4[C@H](O)C(C)=C[C@@H](C(=O)O1)[C@]34O)O2 | 6.11 µM (active)
CC1CCCC1 | inactive
Nc1ccc(N=Nc2ccccc2)cc1 | inactive
Clc1ccc(C2(Cn3cncn3)OCCO2)c(Cl)c1 | inactive
Cc1nn(-c2cc(NS(C)(=O)=O)c(Cl)cc2Cl)c(=O)n1C(F)F | inactive
CSC(C)(C)/C=N/O | inactive
O.O.O.O=C([O-])[C@H]([O-])[C@@H]([O-])C(=O)[O-].O=C([O-])[C@H]([O-])[C@@H]([O-])C(=O)[O-].[K+].[K+].[Sb+3].[Sb+3] | inactive

SMILES | Potency
O=c1c2ccccc2c(=O)c2c1cc(Cl)c1[nH]c3c([nH]c12)c(Cl)cc1c(=O)c2ccccc2c(=O)c13 | inactive
CN(C)CCc1c[nH]c2ccccc12 | inactive
CCN(CC)C(=S)S | inactive
O=[N+]([O-])c1ccc(Cl)c(Cl)c1Cl | inactive
CNN | inactive
CCOP(=S)(OCC)Oc1cc(C)nc(N(CC)CC)n1 | inactive
[O]=[Cr][O][Cr]=[O] | inactive
O=[N+]([O-])c1cccc2cccc([N+](=O)[O-])c12 | inactive
CCN(CC)CCc1c[nH]c2ccccc12 | inactive
O=NN(CCO)CCO | inactive
CC(C)c1c(CN(C)C(C)Cc2ccccc2)n(C)n(-c2ccccc2)c1=O (stereo unspecified) | inactive
CCOP(=S)(NC(C)C)Oc1ccccc1C(=O)OC(C)C (stereo unspecified) | inactive
COc1ccc2c(c1OC)C(=O)O[C@@H]2[C@H]1c2cc3c(cc2CCN1C)OCO3 | inactive
CCC[CH2][Sn]([CH2]CCC)([CH2]CCC)[CH2]CCC | 17.2 µM (active)
O=[N+]([O-])C(Br)Br | inactive
CO/N=C(/C1=NOCCO1)c1ccccc1Oc1ncnc(Oc2ccccc2Cl)c1F | inactive
CC(C)C(Br)C(=O)NC(N)=O (stereo unspecified) | inactive
O=C1C[C@@H]2OCC=C3CN4CC[C@]56c7ccccc7N1[C@H]5[C@H]2[C@H]3C[C@H]46 | inactive

Assay: Caspase-3/7 induction in HepG2 cells by small molecules, qHTS cell viability counter screen (AID 1346981); note: nearly all actives have a fitted effect of over 30% in size
Details: CellTiter-Fluor fluorescence, 17 h; series mostly up to 92.4 µM
In short: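 CellTiter-Fluor fluorescence measured viability in the same wells used for Caspase-Glo 3/7. HepG2 (wild type) at 2,000 cells/well were pre-incubated 5 hr, dosed, and given reagent at 16 hr, with 1 hr further at 37C.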

SMILES | Potency
CC(C)Br | inactive
CN(C)c1ccc(N)cc1 | 47.4 µM (active)
Nc1cc(Cl)ccc1Cl | inactive
Nc1c(Cl)c(Cl)c(Cl)c(Cl)c1Cl | inactive
c1ccc(Nc2ccc(Nc3ccccc3)cc2)cc1 | inactive
CC(=O)[O-].CC(=O)[O-].O.O.[Zn+2] | inactive
c1csc(-c2ccc(-c3cccs3)s2)c1 | inactive
CC[C@H](C)[C@H]1O[C@]2(C=C[C@@H]1C)C[C@@H]1C[C@@H](C/C=C(\C)[C@@H](O[C@H]3C[C@H](OC)[C@@H](O[C@H]4C[C@H](OC)[C@@H](NC)[C@H](C)O4)[C@H](C)O3)[C@@H](C)/C=C/C=C3\CO[C@@H]4[C@H](O)C(C)=C[C@@H](C(=O)O1)[C@]34O)O2 | 15.4 µM (active)
CC1CCCC1 | inactive
CCC(OC(C)=O)C(CC(C)NC)(c1ccccc1)c1ccccc1 (stereo unspecified) | 69.2 µM (active)
Nc1ccc(N=Nc2ccccc2)cc1 | 36.4 µM (active)
Cc1nn(-c2cc(NS(C)(=O)=O)c(Cl)cc2Cl)c(=O)n1C(F)F | inactive
CSC(C)(C)/C=N/O | inactive
O.O.O.O=C([O-])[C@H]([O-])[C@@H]([O-])C(=O)[O-].O=C([O-])[C@H]([O-])[C@@H]([O-])C(=O)[O-].[K+].[K+].[Sb+3].[Sb+3] | inactive
O=c1c2ccccc2c(=O)c2c1cc(Cl)c1[nH]c3c([nH]c12)c(Cl)cc1c(=O)c2ccccc2c(=O)c13 | inactive
CN(C)CCc1c[nH]c2ccccc12 | inactive
CCN(CC)C(=S)S | inactive
O=[N+]([O-])c1ccc(Cl)c(Cl)c1Cl | inactive
CNN | inactive
CCOP(=S)(OCC)Oc1cc(C)nc(N(CC)CC)n1 | inactive
[O]=[Cr][O][Cr]=[O] | inactive
O=[N+]([O-])c1cccc2cccc([N+](=O)[O-])c12 | inactive
CCN(CC)CCc1c[nH]c2ccccc12 | inactive
O=NN(CCO)CCO | inactive
CC(C)c1c(CN(C)C(C)Cc2ccccc2)n(C)n(-c2ccccc2)c1=O (stereo unspecified) | inactive
COc1ccc2c(c1OC)C(=O)O[C@@H]2[C@H]1c2cc3c(cc2CCN1C)OCO3 | 17.1 µM (active)
CCC[CH2][Sn]([CH2]CCC)([CH2]CCC)[CH2]CCC | 61.1 µM (active)
O=[N+]([O-])C(Br)Br | inactive
CO/N=C(/C1=NOCCO1)c1ccccc1Oc1ncnc(Oc2ccccc2Cl)c1F | 30.6 µM (active)
CC(C)C(Br)C(=O)NC(N)=O (stereo unspecified) | inactive
